# Tgondii IFNg – inhibitors of Toxoplasma gondii growth with IFN-gamma; Toxoplasma gondii growth in IFN-gamma-treated host cells; stronger effect = lower value; activity change, negative = inhibition, % (no concentration beside the values); hit rate 3.8% among 69,000; AID 1259416; in the data active = activity change below about -70%, passing the limit was not always enough;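 also: host cells are HeLa cells infected with Toxoplasma gondii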
# Numbers without * were called inactive; i = inactive; ! = not active in a repeat. This is one part of a sample in which hits are shown more often than they occur.
SMILES,Tgondii IFNg
CCN1C(=O)CCc2cc(NC(=O)c3ccc(F)cc3)ccc21,-26
O=C(CCc1cc(=O)[nH]o1)NCc1cccnc1N1CCc2ccccc2C1,8
O=c1cc(CSc2nc3ccccc3o2)[nH]c2nc3ccccc3n12,-97*
O=S(=O)(c1ccc(Cl)cc1)N1CCC(n2nnc3cc(F)ccc32)CC1,-18
COc1ccc(O)c(N)c1,36
CC(C)c1ccc(/C=C/C(=O)O)cc1,1
CCN(C)c1ccnc(C2COCCN2Cc2ccccc2OC)n1 (centres undefined),4
Cc1cc(C)n2nc(C(=O)NCCOC(C)C)nc2n1,14
Cc1ccc2nsnc2c1NS(=O)(=O)NCc1ccccc1,14
Cc1c(-c2ccnc(N)n2)nnn1-c1ccc(Cl)cc1Cl,-109*
Cc1ccc(S(=O)(=O)Nc2ccc3c(c2)C(=O)N([C@@H](C)CO)C[C@@H](C)[C@H](CN(C)S(=O)(=O)c2cccs2)OCCCC[C@H](C)O3)cc1,-59
C[C@]12CCC3c4ccc(O)cc4CCC3C1CCC2=O (some centres undefined),-79*
COc1cc(NC(=O)CN2CCC3(CC2)N=C(c2cccc(C)c2)C(=O)N3)cc(OC)c1,-3
CC(C)c1cc(C(=O)Nc2ccc(Cn3cncn3)cc2)cs1,107
CCN1CCC2(CC1)OC(=O)C(C)=C2C(=O)Nc1ccc2c(c1)OCO2,124
Cc1c(Br)c(C(F)(F)F)nn1CC(=O)Nc1ccccc1C(F)(F)F,-55
COc1ccc(NS(=O)(=O)c2cc3c4c(c2)CCN4C(=O)CC3)cc1,-15
COc1ccc(S(=O)(=O)N2CCN(CC(O)c3ccc4c(c3)OCCCO4)CC2)cc1 (centres undefined),51
O=C(O)c1ccc(-c2ccc(O)c(F)c2)cc1,42
C[C@H](CO)N1C[C@H](C)[C@@H](CN(C)S(=O)(=O)c2ccc(Cl)cc2)OCCCC[C@H](C)Oc2ccc(NC(=O)Nc3ccc(C(F)(F)F)cc3)cc2C1=O,-67
Cc1ccc(CNC(=O)Cn2c(=O)c(S(=O)(=O)c3ccccc3)cc3ccccc32)cc1,11
COc1ccc(-c2cc(C(=O)NC3=NS(=O)(=O)c4ccccc43)nn2C)cc1,23
O=C(c1ccccc1)c1cc(C(=O)c2ccccc2)c(-c2ccccc2)nc1-c1ccccc1,-89*
O=C(Cc1c[nH]c2ccccc12)NC1CCCN(c2cc(-c3ccncc3)[nH]n2)C1 (centres undefined),111
O=c1oc2cc(O)ccc2cc1-c1csc(-c2ccc(Br)cc2)n1,1
SMILES,Tgondii IFNg
COc1ccc(C2c3[nH]c4ccccc4c3CCN2C(=O)c2ccc(Br)cc2)cc1 (centres undefined),-89*
CO[C@H]1CN(C(=O)CCc2nc3ccccc3[nH]2)CC[C@H]1N,-4
COc1ccc(S(=O)(=O)NCC(C)n2cncn2)cc1 (centres undefined),-4
Cn1nc(CN2CCCCC2)c2c1CN(C(=O)c1cccc(C#N)c1)C2,3
Cc1cc(CN(CCO)Cc2cccnc2)c(C)n1-c1cccnc1,27
Cc1cc(C)c(S(=O)(=O)NCCc2sc(-c3ccc(F)cc3)nc2C)c(C)c1,33
COc1ccc(S(=O)(=O)Nc2ccc3c(c2)C(=O)N([C@@H](C)CO)C[C@@H](C)[C@@H](CN(C)S(=O)(=O)c2ccc(Cl)cc2)OCCCC[C@H](C)O3)cc1,-128*
Cc1ccc(-c2cc(O)c3c(c2)CN(CC2CCCN2C)CCO3)s1 (centres undefined),-6
O=C(Nc1ccc(N2CCCC2)c2nonc12)c1cccc(CN2CCCC2=O)c1,8
Cc1cccc(COC[C@]23COC[C@H]2CN(c2ncc(F)cn2)C3)n1,-30
COc1ccc(Oc2cccc(Cl)c2CNC(=O)CSCC(=O)O)cc1,31
c1ccc(-c2nnc(-c3csc(-c4cccnc4)n3)o2)cc1,303
O=C1C(=Nc2ccc(Cl)cc2)c2ccccc2N1CN1CCc2ccccc2C1,92
CCc1cc2cc(C)c(C)cc2nc1SCC(=O)Nc1cc(OC)ccc1OC,-36
COC(=O)C1CCN(Cc2cccc(C(=O)Nc3nccn3C)c2)CC1,1
Cn1c2c(c3cc(-c4cccc5c4CCNC5)ccc31)CCCC2=O,-81*
COc1ccc(S(=O)(=O)Nc2ccc3c(c2)C(=O)N([C@H](C)CO)C[C@H](C)[C@@H](CN(C)S(=O)(=O)c2ccc(Cl)cc2)OCCCC[C@@H](C)O3)cc1,4
O=C(C1CCCCC1)N1CCc2c([nH]c3ccccc23)C1c1ccc(F)cc1 (centres undefined),-75*
COc1ccccc1-c1ccc2c(c1)[C@H]1[C@H](CCN1S(=O)(=O)c1ccc(C)cc1)[C@@H](CO)N2,-63
CC(C)CC(O)C(=O)N1CCn2nc(C(=O)Nc3ccccc3)cc2C1 (centres undefined),-2
Cc1ccc(C(=O)N2C[C@@H]3COC[C@@]3(Cc3nnc(C4CC4)o3)C2)o1,6
CCOc1ccccc1NC(=O)c1nnn(Cc2nc(-c3cccc(Cl)c3)oc2C)c1C,-52
CSc1ssc(=Nc2ccc(F)c(F)c2)c1-c1ccccc1,-71*
Nc1ccccc1NC1CCN(Cc2ccccc2)CC1,14
CCSc1nc2c(c(=O)n1C)C1(CCCCC1)Cc1ccccc1-2,-73*
SMILES,Tgondii IFNg
COc1ccc(S(=O)(=O)Nc2ccc(-c3nc(-c4ccc(C)cc4C)co3)cc2)cc1,-51
CC(C)Sc1ccccc1C(=O)NCc1ccccn1,22
O=C(NCCc1csc(-c2ccccc2)n1)[C@H]1CCCN1C(=O)c1ccc(F)c(F)c1,3
Cc1ccc(-c2coc(-c3ccc(NC(=O)NCCc4ccccc4)cc3)n2)cc1,14
Cc1ccc(Cc2c(C)[nH]n(-c3nc4ccccc4[nH]3)c2=O)cc1,-98*
O=C1CC(c2nc3c(s2)CCCC3)c2cc3cn[nH]c3cc2N1 (centres undefined),-24
Cc1ncc(-c2ccc3c(c2)OCO3)c(-c2cccnc2)n1,1
COc1cc2c(cc1OC)C(c1c(-c3ccccc3)noc1C)=NCC2,-38
Cc1cc(C)n(Cc2nc(-c3ccc(NC(=O)c4cc(F)ccc4F)cc3)oc2C)n1,-81*
Cc1cc(C(=O)Nc2ccc3c(c2)C(=O)N(C)[C@@H]2CC[C@@H](CC(=O)NCc4ccc(-c5ccccc5)cc4)O[C@@H]2CO3)no1,-60
Nc1c2c(nc3ccccc13)CCCC2,-16
CCOC(=O)c1cccnc1-c1cccc(NC(C)=O)c1,13
O=C1CCc2cc(S(=O)(=O)N3CCc4ccccc43)cc3c2N1CCC3,1
Cc1cccc(NC(=O)N2CCc3nc(-c4ccccc4)sc3C2)c1,-6
CCc1ccccc1NC(=O)c1nc(Nc2ccc(C)cc2)c2ccccc2n1,-86*
O=C(CN1C(=O)CCc2cc(Br)ccc21)Nc1nccs1,85
Cc1ccc(CN2CCN(c3ncc(C)c(N(C)C)n3)CC2=O)cc1,-85*
O=C(Nc1ccc(F)cc1F)c1c(O)c2cccnc2n(-c2cccc(F)c2)c1=O,52
O=C(O)c1ccccc1,12
Cc1nc(-c2ccc(Cl)cc2)sc1CCNC(=O)c1ccccc1,-43
